Data published in ChEMBL document CHEMBL1157539, “Thousands of chemical starting points for antimalarial lead identification” (Nature, 2010).
The full ranking holds about 13,000 compounds; the median of “IFI” is about 4, and the highest 2% start at about 17. The sample as a whole holds a higher share of the highest values than the screen did.

Test: GSK_TCMDC: Inhibition Frequency Index (IFI). The number of non-kinase HTS assays where a compound showed > 50 % inhibition, expressed as a percentage of the number of such assays in which the compound was tested
Assay type: functional

Point of comparison: `CC(C)(C)c1ccc(OCCCON2C(N)=NC(N)=NC2(C)C)cc1`, IFI 18.1%. Against it:
- Cc1cc(=NN=Cc2ccccc2F)c2cc(F)ccc2[nH]1 — lower, 0%
- O=C(NC1CCC(N2CCN(c3cccc(C(F)(F)F)c3)CC2)CC1)c1cc2ccccc2[nH]1 (stereo not drawn) — lower, 17.6%
- O=C(NC1CCC(N2CCC(Cc3ccc(F)cc3)CC2)CC1)c1cc2ccccc2[nH]1 (stereo not drawn) — lower, 14.7%
- Cc1cccc(C)c1N1CCN(C2CCC(NC(=O)c3cc4ccccc4[nH]3)CC2)CC1 (stereo not drawn) — lower, 13.2%
- O=C(NC1CCC(N2CCC(c3ccccc3C(F)(F)F)CC2)CC1)c1cc2ccccc2[nH]1 (stereo not drawn) — lower, 10.4%
- O=C(NC1CCC(N2CCC(O)(c3ccc(F)cc3)CC2)CC1)c1cc2ccccc2[nH]1 (stereo not drawn) — lower, 1.54%
- Cc1cccc(N2CCN(C3CCC(NC(=O)c4cc5ccccc5[nH]4)CC3)CC2)c1C (stereo not drawn) — higher, 22.9%
- COc1ccc(Nc2c3ccc(Cl)cc3nc3ccc(OC)cc23)cc1 — lower, 5.11%
- COc1ccccc1C1CCN(C2CCC(NC(=O)/C=C/c3cc(F)cc(C(F)(F)F)c3)CC2)CC1 (stereo not drawn) — lower, 11.5%
- Cc1cccc2nc(-c3ccc(-c4cccc(CNCc5ccccc5)c4)s3)[nH]c12 — lower, 4.81%
- COc1ccc(-c2cncc3ccc(C(=O)NCc4ccncc4)nc23)cc1 — lower, 6.45%
- COc1ccc(Cc2cccc(C(C(=O)NCc3cc(Cl)cc(Cl)c3)N3CCN(C)CC3)c2)cc1 (stereo not drawn) — lower, 7.75%
- NC(=O)CCC(NC(=O)CNC(=O)Nc1cccc(C(F)(F)F)c1)C(=O)O (stereo not drawn) — higher, 19.9%
- CC(C)NCC(=O)Nc1cccc(C(=O)Nc2cccc(C(F)(F)F)c2)c1 — lower, 2.04%
- O=C(Nc1cccc(C(F)(F)F)c1)Nc1ccc(Cl)c(C(F)(F)F)c1 — lower, 16.7%
- CC(=O)N1N=C(c2ccc(Cl)cc2)Sc2c1nc(-c1ccccc1)n2C(C)=O — lower, 0%
- Cn1c(=O)c2cc(C(=O)NCCCN3CCCCCC3)sc2c2ccccc21 — lower, 3.23%
- OCCN1CCN(Cc2ccc(-c3ccc(-c4nc5cc(F)ccc5[nH]4)cc3)cc2)CC1 — lower, 8.91%
- Cc1cc(=NN=Cc2ccc(F)cc2)c2cc(F)ccc2[nH]1 — lower, 2.86%
- COc1ccc(C(=O)CCC(=O)N(Cc2ccc(-c3ccc(CNCCc4ccccc4)cn3)cc2)C(C)CN(C)C)cc1F (stereo not drawn) — lower, 6.9%
- COc1cc2c(cc1CCNCCCCNCCc1cc3c(cc1OC)CCCC3)CCCC2 — lower, 15.8%
- COc1ccc2c(c1CCNCCCCNCCc1c(OC)ccc3c1CCCC3)CCCC2 — higher, 18.3%
- COc1ccc2c(c1CNCCCCCCNCc1c(OC)ccc3c1CCCC3)CCCC2 — lower, 11.9%
- CCOC(=O)c1ccc(NC(=O)Nc2ccc(-c3cccc(-c4nc5cc(F)ccc5[nH]4)c3)cc2)cc1 — lower, 4.95%
- Cc1cc(C(=O)NC2CCN(CC3(c4ccccc4)CCCCC3)CC2)on1 — lower, 6.38%
- O=C(Nc1ccc(C(=O)Nc2ccc(C3=NCCN3)cc2)cc1)Nc1ccc(C2=NCCN2)cc1 — lower, 5.84%
- O=C(NC1CC1)c1cnc(N2CCC(Cc3ccccc3)CC2)c(Cl)c1 — lower, 9.52%
- Oc1c(CN2CCC(Cc3ccccc3)CC2)cc(Cl)c2cccnc12 — higher, 18.8%
- COc1cc(C)cc(CN2CCC(Cc3ccccc3)CC2)c1O — lower, 0.84%
- COc1ccccc1CN1CCC(CNC(=O)c2cc(-c3ccc(N(C)C)cc3)cs2)C1 (stereo not drawn) — lower, 13.7%
- CCCCN(CCCC)CCCN(CCCN(CCCC)CCCC)c1cc(C)nc(Nc2ccc3cc(Br)ccc3c2)n1 — lower, 15.2%
- CC1(C)N=C(N)N=C(N)N1OCCCCON1C(N)=NC(N)=NC1(C)C — lower, 1.44%
- CCCOc1ccc(CCCON2C(N)=NC(N)=NC2(C)C)cc1 — lower, 6.29%
- CCCc1cccc(OC)c1OCCCON1C(N)=NC(N)=NC1(C)C — lower, 4.51%
- CCC(C)c1cccc(C(C)CC)c1OCCCON1C(N)=NC(N)=NC1(C)C (stereo not drawn) — higher, 24.1%
- CCC(C)Oc1ccc(CCCON2C(N)=NC(N)=NC2(C)C)cc1 (stereo not drawn) — lower, 5.76%
- Cc1cc(-c2cccc(CNC3CCN(C)CC3)c2)ccc1S(=O)(=O)NC1CCC1 — lower, 7.48%
- Nc1nc(N)c2c3c(ccc2n1)NCCC3 — lower, 2.48%
- COc1ccc(CNCc2ccc(-c3ccc(-c4nc5cccc(C)c5[nH]4)cc3)cc2)cc1 — lower, 13.1%
- O=C(Cn1cc(C(F)(F)F)cc(Cl)c1=O)N1CCN(S(=O)(=O)c2ccc(Cl)cc2)CC1 — lower, 0%
- CCCNCc1ccc(-c2ccc(CN(CCOC)C(=O)CCC(=O)c3ccc(OC)c(F)c3)cc2)nc1 — lower, 0.7%
- O=C(Nc1cccc(F)c1)NC1CCN(CCCCCNC(=O)C2CC2c2ccc(Cl)c(Cl)c2)CC1 (stereo not drawn) — lower, 11.5%
- O=C(Nc1ccc(C(F)(F)F)cc1)NC1CCN(CCCCCNC(=O)C2CC2c2ccc(Cl)c(Cl)c2)CC1 (stereo not drawn) — lower, 11.1%
- O=C(Nc1ccc(Cl)cc1)NC1CCN(CCCCCNC(=O)C2CC2c2ccc(Cl)c(Cl)c2)CC1 (stereo not drawn) — lower, 10.2%
- O=C(Nc1ccc(Cl)c(C(F)(F)F)c1)N[C@H]1CCN(CCCCCNC(=O)C2CC2c2ccc(Cl)c(Cl)c2)C1 (stereo partly drawn) — lower, 12.2%
- O=C(Nc1ccc(F)c(C(F)(F)F)c1)NC1CCN(CCCCCNC(=O)C2CC2c2ccc(Cl)c(Cl)c2)CC1 (stereo not drawn) — higher, 18.5%
- O=C(Nc1ccc(F)c(C(F)(F)F)c1)N[C@H]1CCN(CCCCCNC(=O)C2CC2c2ccc(Cl)c(Cl)c2)C1 (stereo partly drawn) — lower, 15.9%
- O=C(Nc1ccc(Cl)c(C(F)(F)F)c1)NC1CCN(CCCCCNC(=O)C2CC2c2ccc(Cl)c(Cl)c2)CC1 (stereo not drawn) — lower, 17.1%
- O=C(Nc1cc(F)cc(F)c1)N[C@H]1CCN(CCCCCNC(=O)C2CC2c2ccc(Cl)c(Cl)c2)C1 (stereo partly drawn) — lower, 13.6%
- O=C(Nc1cccc(F)c1)N[C@H]1CCN(CCCCCNC(=O)C2CC2c2ccc(Cl)c(Cl)c2)C1 (stereo partly drawn) — higher, 19.4%
- COc1ccc(-c2cnc3ccc(NCCCO)nn23)cc1OC — lower, 6.77%
- COc1ccc(-c2nc3cccnc3n2CC(=O)Nc2c(C)cc(C)cc2C)c(OC)c1 — lower, 5.56%
- N=C1N=C(N)NCN1OCc1ccc(Cl)c(Cl)c1 — lower, 0.72%
- Cc1[nH]c(C)c(-c2ccc(OCc3cc(C(F)(F)F)cc(C(F)(F)F)c3)nc2)c(=O)c1Br — lower, 5.36%
- CC(C)(C)c1ccc2[nH]c(-c3ccc(/C=C/C(=O)NCc4cccc(C(F)(F)F)c4)cc3)nc2c1 — lower, 2.9%
- Cc1cccc2nc(-c3cccc(-c4cccc(CN5CCCC5CN)c4)c3)[nH]c12 (stereo not drawn) — lower, 4.95%
- Cc1nn(-c2cccc(C(F)(F)F)c2)c2sc(C(=O)NC3CCN(C(C)C)CC3)cc12 — lower, 10%
- CCCCN(CCCC)CCCCNc1c2ccc(Cl)cc2nc2ccc(OC)cc12 — lower, 6.87%
- CCCc1cc(C(C)=O)ccc1OCCCON1C(=N)N=C(N)NC1(C)C — lower, 3.68%
- CC1(C)NC(N)=NC(=N)N1OCCOc1ccc(Cc2ccccc2)cc1 — lower, 4.41%
- CCCc1cc(OCCCOc2ccccc2)ccc1OCCCON1C(=N)N=C(N)NC1(C)C — higher, 21.1%
- CC1(C)NC(N)=NC(=N)N1OCCCCOc1ccccc1 — lower, 2.17%
- N=C1N=C(N)NC2(CCCCC2)N1OCCCOc1cccc2ccccc12 — lower, 9.16%
- N=C1N=C(N)NC2(CCCCC2)N1OCCOc1ccc(Cc2ccccc2)cc1 — higher, 27.6%
- COc1ccccc1NC(=O)Nc1cccc(-c2cccc(-c3nc4cccc(C)c4[nH]3)c2)c1 — lower, 3.03%
- c1cc(-c2ccc(CNC3CCOCC3)cc2)cc(-c2nc3ccccc3[nH]2)c1 — lower, 0.97%
- CCCCCCOc1ccc2ccccc2c1CNCCCCCCNCc1c(OCCCCCC)ccc2ccccc12 — higher, 22.8%
- CCOc1ccc2ccccc2c1CNCCCCCCNCc1c(OCC)ccc2ccccc12 — lower, 13%
- C#CCOc1ccc2ccccc2c1CNCCCCCCNCc1c(OCC#C)ccc2ccccc12 — lower, 14.1%
- c1ccc2c(CNCCCCCCNCc3c(OCC4CC4)ccc4ccccc34)c(OCC3CC3)ccc2c1 — higher, 18.7%
- Oc1ccc2ccccc2c1CNCCC1CCCCC1 — lower, 2.96%
- C/C=C/COc1ccc2ccccc2c1CNCCCCCCCCNCc1c(OC/C=C/C)ccc2ccccc12 — lower, 16.6%
- C#CCCOc1ccc2ccccc2c1CNCCCCCCNCc1c(OCCC#C)ccc2ccccc12 — lower, 12.8%
- C=CCOc1ccc2ccccc2c1CNCCCCCCNCc1c(OCC=C)ccc2ccccc12 — higher, 19.6%
- CCCOc1ccc2ccccc2c1CNCCCCCCNCc1c(OCCC)ccc2ccccc12 — lower, 17.6%
- CCCCCCCCNCc1c(O)ccc2ccccc12 — lower, 7.69%
- c1ccc2[nH]c(-c3ccc(-c4ccc(CNCC5CCCO5)cc4)s3)nc2c1 (stereo not drawn) — lower, 6.86%
- N#Cc1ccc(-c2ccc(C(=O)NCCCCN3CCC(c4ccc5c(c4OCC(N)=O)CCCC5)CC3)cc2)cc1 — lower, 3.54%
- N=C(N)Nc1nc(-c2ccc(NC(=N)N3CCC[C@H]3CN3CCCC3)cc2)cs1 — lower, 2.17%
- CCCCNc1nc(NCCCC)c2c(C)c(Cc3ccccc3)c(NCCCC)nc2n1 — lower, 16.1%
- COc1ccc(CNCc2cccc(-c3ccc(-c4nc5cccc(C)c5[nH]4)s3)c2)cc1 — lower, 10.4%
- COc1ccccc1/C=C/C(=O)NC1CCC(CCN2CCc3ccc(-c4cc(C)no4)cc3CC2)CC1 (stereo not drawn) — lower, 3.88%
- Nc1c2ccccc2nc2ccc(Cl)cc12 — lower, 9.03%
- Cc1noc(C)c1-c1cccc(CNCc2cccc(-c3cccc(-c4nc5ccccc5[nH]4)c3)c2)c1 — lower, 3.92%
- COc1cc(CN/C(=N/c2ccc(-c3ccccc3)cc2)Nc2ccc(C#N)cc2O)cc(OC)c1 — lower, 1.46%
- Cc1nc2nc(N)nc(N)c2c(C)c1Cc1ccc([N+](=O)[O-])cc1 — lower, 1.6%
- O=C(NCCCCN1CCC(c2ccc3c(c2OCCCO)CCCC3)CC1)c1ccc(-c2ccc(C(F)(F)F)cc2)c(CO)c1 — lower, 10.1%
- CC1(C)NC(N)=NC(=N)N1OCCOc1cccc(C(F)(F)F)c1 — lower, 3.7%
- Cc1ccc(NC(=N)Nc2ncccc2OCc2c(F)cccc2Cl)cc1 — higher, 22%
- CCOc1cc2ncnc(Nc3ccc(OCc4c(Cl)cccc4Cl)c(OC)c3)c2cc1OCC — lower, 0%
- CCOc1cc2ncnc(Nc3ccc(OCc4c(F)cccc4F)c(OC)c3)c2cc1OCC — lower, 0%
- O=C(Nc1ccccc1)N(Cc1ccc(-c2ccc(CNC3CCCC3)cc2)cc1)C1CCN(Cc2ccccc2)CC1 — lower, 4.9%
